# From PubChem BioAssay (EPA / NIEHS)
# Values joined by “and” are separate entries in the source; they are usually repeats but may differ in a detail not shown here. Equal values may be shown once. Results filed as inconclusive are left out. The source holds several records for some structures; these can differ, active in one and inactive in another. Active and inactive are the calls of the source. Rule for the calls, unless noted: active = hit-call score of the fitted dose curve at least 0.9, where 1 is the maximum; inconclusive = response in the unintended direction; inactive = score below 0.9.
# Columns and labels:
# [1] = test system: Sodium/Iodide Symporter (NIS), SLC5A5 (gene 6528); experiment: CPHEA_Stoker_NIS_Inhibition_RAIU: CPHEA's Radioactive Iodide Uptake (RAIU) Assay for Sodium/Iodide Symporter (NIS) Inhibition, Stoker and Laws Labs (AID 2283841)
# Method in brief: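 hNIS-HEK293T-EPA cells incubated 2 h at room temperature with compound (0.001–100 uM, 0.5% DMSO) and 329 pM final 125I in HBSS/10 mM HEPES, pH 7.4. Intracellular 125I counted; normalised to DMSO maximal uptake, triplicate, three biological replicates.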
# [2] = CPHEA_Stoker_NIS_Cytotoxicity: Cytotoxicity Assessment for CPHEA's Radioactive Iodide Uptake (RAIU) Assay for Sodium/Iodide Symporter (NIS) Inhibition, Stoker and Laws Labs (AID 2283897);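 for AC50: active means loss of ATP signal versus DMSO meaning cytotoxicity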
# Method in brief: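 hNIS-HEK293T-EPA cells, human NIS expressed in HEK293T, treated 2 h with chemicals (0.001–100 uM, 0.5% final DMSO). ATP content read by CellTiter-Glo luminescence; loss of signal analysed relative to DMSO.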
# [3] = ATG_M_61_XSP2: Attagene TRANS-FACTORIAL Multi-Species (XSP2) HepG2 Assay for M61 Transcription Factor (Internal Marker) (AID 2283835; active = hit-call score of the fitted dose curve at least 0.9, where 1 is the maximum; inactive = score below 0.9;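 note: reporter mRNA of an internal background marker read by RT-PCR and capillary electrophoresis; active means a rise in signal above the DMSO baseline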)
# Method in brief: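 Signal was mRNA induction detected as fluorescence after RT-PCR and capillary electrophoresis, analysed in the gain direction with DMSO as baseline. HepG2 cells transiently carrying reporter constructs received chemicals for 24 h.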
# [4] = biological target: zebrafish Thyroid Hormone Receptor beta (TRb), thrb (gene 30607) (UniProt Q9PVE4); experiment: ATG_zfTRb_XSP2: Attagene TRANS-FACTORIAL Multi-Species (XSP1) HepG2 Assay for zebrafish Thyroid Hormone Receptor beta (TRb) (AID 2283836);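 for AC50: potency for induction of reporter signal above DMSO so agonist direction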
# Method in brief: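 Reporter transcripts measured by RT-PCR, 6-FAM labelling, HpaI digestion and capillary electrophoresis after 24 h chemical exposure. Human HepG2 cells carry an exogenous zebrafish TRb-GAL4 chimera; medium included 3 nM 6-alpha-fluorotestosterone plus 1.5 nM norgestrel.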
# [5] = biological target: frog Thyroid hormone Receptor alpha (TRa), thra-a (gene 397942) (UniProt P15204); experiment: ATG_frTRa_XSP2: Attagene TRANS-FACTORIAL Multi-Species (XSP2) HepG2 Assay for frog Thyroid hormone Receptor alpha (TRa) (AID 2283839);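 for AC50: AC50 reflects induction of frog TRa-driven reporter mRNA above DMSO baseline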
# Method in brief: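 HepG2 transiently transfected with multiplexed GAL4-UAS reporters driven by frog TRa-Gal4 chimeras; 24 h chemical exposure. Reporter mRNA quantified by RT-PCR, FAM labelling, HpaI digestion and capillary electrophoresis; gain of signal versus DMSO.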
# [6] = biological target: human Thyroid hormone Receptor beta (TRb), THRB (gene 7068) (UniProt P10828); experiment: ATG_hTRb_XSP2: Attagene TRANS-FACTORIAL Multi-Species (XSP2) HepG2 Assay for human Thyroid hormone Receptor beta (TRb) (AID 2283840);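 note: actives raise reporter mRNA so potency reflects agonist-like gain of signal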
# Method in brief: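 HepG2 transiently transfected with a multi-species panel including a human TRb–Gal4 chimera driving Gal4-UAS reporters; medium contained 3 nM 6-alpha-fluorotestosterone and 1.5 nM norgestrel. 24 h dosing; RT-PCR/capillary electrophoresis readout; positive-direction fit vs DMSO.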
# [7] = ATG_XTT_Cytotoxicity_XSP2: Cytotoxicity Assessment in the Attagene TRANS-FACTORIAL Multi-Species (XSP2) HepG2 Assay (AID 2283837)
# Method in brief: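 XTT-based cell number read-out in human HepG2 liver cells carrying transfected reporter units, measured 24 h after chemical dosing. Activity is signal loss versus DMSO baseline.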
# [8] = CEETOX_H295R_OHPREG_noMTC: CeeTox H295R High-throughput Steroidogenesis Assay for OH-Pregnenolone (OHPREG), maximum tolerated concentration (MTC) filtered results only (AID 2283912; active = hit-call score of the fitted dose curve at least 0.9, where 1 is the maximum; inactive = score below 0.9); conditions: actives raise or lower the signal
# Description: CEETOX_H295R is a cell-based, multiplexed-readout assay that uses H295R, a human adrenal gland cell line, with measurements taken at 48 hours after chemical dosing in a 96-well plate.CEETOX_H295R_OHPREG_noMTC is one of 12 assay component(s) measured or calculated from the CEETOX_H295R assay (11 hormones and 1 viability assay). It is designed to make measurements of hormone induction, a form of inducible reporter, as detected with absorbance signals by HPLC-MS-MS technology. The concentrations for these components have not been pre-filtered for the maximum tolerated concentration (MTC) based on the MTT assay (_noMTC).Data from the assay component CEETOX_H295R_OHPREG_noMTC was analyzed into 1 assay endpoint. This assay endpoint, CEETOX_H295R_OHPREG_noMTC, was analyzed with bidirectional fitting relative to DMSO as the negative control and baseline of activity. […]
# Cell culture and media preparation procedures were conducted in accordance with OECD Test No. 456 guidelines, with minor modifications. […] For steroid quantification, media samples were shipped to OpAns, LLC (Durham, NC) on dry ice, and samples were thawed to room temperature prior to liquid-liquid extraction. […] Steroid hormones were separated by HPLC, eluted using a reverse phase C18 gradient with electrospray positive ionization, followed by quantification by tandem mass spectrometry (MS/MS). […]
# [9] = CEETOX_H295R_OHPROG_noMTC: CeeTox H295R High-throughput Steroidogenesis Assay for OH-Progesterone (OHPROG), maximum tolerated concentration (MTC) filtered results only (AID 2283914; active = hit-call score of the fitted dose curve at least 0.9, where 1 is the maximum; inactive = score below 0.9); conditions: actives raise or lower the signal
# Method in brief: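 Analysis uses all tested concentrations, without maximum-tolerated-concentration screening by MTT. H295R cells, forskolin-primed (10 uM, 48 h), receive chemical for 48 h; hormone in medium measured by HPLC-MS/MS, with bidirectional curve fitting against DMSO.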
# [10] = CEETOX_H295R_ANDR_noMTC: CeeTox H295R High-throughput Steroidogenesis Assay for Androstenedione (ANDR), maximum tolerated concentration (MTC) filtered results only (AID 2283915; active = hit-call score of the fitted dose curve at least 0.9, where 1 is the maximum; inactive = score below 0.9); conditions: actives raise or lower the signal
# Method in brief: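 Androstenedione secreted into medium was measured by LC-MS/MS after MTBE extraction. Human adrenal H295R cells received 10 uM forskolin for 48 h before 48 h chemical exposure (0.1% DMSO). Gain or loss fitted against DMSO, including concentrations above the MTT-derived MTC.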
# zebrafish Thyroid Hormone Receptor beta (TRb), thrb (gene 30607), sequence (Q9PVE4 whole entry, looked up, the tested form may be a part): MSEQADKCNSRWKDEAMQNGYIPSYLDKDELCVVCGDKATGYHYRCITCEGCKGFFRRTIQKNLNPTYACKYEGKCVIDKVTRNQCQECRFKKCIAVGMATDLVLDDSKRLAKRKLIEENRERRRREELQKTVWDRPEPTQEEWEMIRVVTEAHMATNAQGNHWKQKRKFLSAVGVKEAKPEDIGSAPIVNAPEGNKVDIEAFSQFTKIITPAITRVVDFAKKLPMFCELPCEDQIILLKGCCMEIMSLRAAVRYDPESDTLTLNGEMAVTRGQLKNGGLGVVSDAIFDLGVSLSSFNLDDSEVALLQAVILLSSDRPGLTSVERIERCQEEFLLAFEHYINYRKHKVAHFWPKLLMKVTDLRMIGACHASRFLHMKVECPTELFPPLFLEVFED
# human Thyroid hormone Receptor beta (TRb), THRB (gene 7068), sequence (P10828 whole entry, looked up, the tested form may be a part): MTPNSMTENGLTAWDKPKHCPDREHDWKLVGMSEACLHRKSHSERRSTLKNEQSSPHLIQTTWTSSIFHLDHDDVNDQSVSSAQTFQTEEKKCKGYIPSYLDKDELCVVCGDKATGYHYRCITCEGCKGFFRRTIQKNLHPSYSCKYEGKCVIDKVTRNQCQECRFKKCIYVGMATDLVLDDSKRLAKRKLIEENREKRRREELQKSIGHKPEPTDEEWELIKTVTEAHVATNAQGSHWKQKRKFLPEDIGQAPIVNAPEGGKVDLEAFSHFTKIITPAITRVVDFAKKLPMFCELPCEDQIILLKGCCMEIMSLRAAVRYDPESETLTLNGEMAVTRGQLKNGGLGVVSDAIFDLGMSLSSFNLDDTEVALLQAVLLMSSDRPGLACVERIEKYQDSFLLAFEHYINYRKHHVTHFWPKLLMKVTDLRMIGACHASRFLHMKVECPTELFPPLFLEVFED
# frog Thyroid hormone Receptor alpha (TRa), thra-a (gene 397942), sequence (P15204 whole entry, looked up, the tested form may be a part): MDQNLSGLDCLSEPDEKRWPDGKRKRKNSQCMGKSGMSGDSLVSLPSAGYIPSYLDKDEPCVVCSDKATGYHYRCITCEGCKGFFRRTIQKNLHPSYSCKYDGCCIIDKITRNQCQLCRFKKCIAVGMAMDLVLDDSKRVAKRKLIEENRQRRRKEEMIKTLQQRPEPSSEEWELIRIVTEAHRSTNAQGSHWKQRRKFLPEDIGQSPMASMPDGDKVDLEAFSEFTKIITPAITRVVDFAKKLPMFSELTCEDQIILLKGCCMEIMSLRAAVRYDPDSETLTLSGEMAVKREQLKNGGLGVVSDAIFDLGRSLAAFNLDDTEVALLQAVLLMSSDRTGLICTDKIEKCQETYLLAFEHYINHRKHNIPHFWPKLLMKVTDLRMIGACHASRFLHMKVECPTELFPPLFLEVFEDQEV
structure (smiles),measurement,setting,value
OC(c1ccc(Cl)cc1)(c1ccc(Cl)cc1)C(Cl)(Cl)Cl,AC50,[1],30.2 µM (active)
same,AC50,[2],50 µM (active)
CC1(C)C(C=C(Cl)Cl)C1C(=O)OC(C#N)c1cccc(Oc2ccccc2)c1 (stereo unspecified),outcome,[3],inactive
same,outcome,[4],inactive
same,outcome,[5],inactive
same,outcome,[6],inactive
same,outcome,[1],inactive
same,outcome,[2],inactive
COc1ccc(-c2ccccc2)cc1NNC(=O)OC(C)C,AC50,[1],50 µM (active)
same,outcome,[2],inactive
CC1(C)CCC(=Cc2ccc(Cl)cc2)C1(O)Cn1cncn1 (stereo unspecified),outcome,[4],inactive
same,outcome,[5],inactive
same,outcome,[6],inactive
CC1(C)C(C(=O)OC(C#N)c2cccc(Oc3ccccc3)c2)C1(C)C (stereo unspecified),outcome,[1],inactive
same,outcome,[2],inactive
O=C1C2CC=CCC2C(=O)N1SC(Cl)(Cl)Cl (stereo unspecified),AC50,[1],36 µM (active)
same,outcome,[2],inactive
Cc1ccc(N=CN(C)C=Nc2ccc(C)cc2C)c(C)c1,outcome,[1],inactive
same,outcome,[2],inactive
COP(=S)(OC)SCn1nnc2ccccc2c1=O,outcome,[3],inactive
same,outcome,[4],inactive
same,outcome,[7],inactive
same,outcome,[5],inactive
same,outcome,[6],inactive
same,outcome,[1],inactive
same,outcome,[2],inactive
COC(=O)c1c(C(F)F)nc(C(F)(F)F)c(C2=NCCS2)c1CC(C)C,outcome,[1],inactive
same,outcome,[2],inactive
same,outcome,[8],inactive
same,AC50,[9],7.98 µM (active)
same,outcome,[10],inactive
CC(C)NC(=O)N1CC(=O)N(c2cc(Cl)cc(Cl)c2)C1=O,outcome,[3],inactive
same,outcome,[4],inactive
same,outcome,[5],inactive
CCCCC(C#N)(Cn1cncn1)c1ccc(Cl)cc1 (stereo unspecified),outcome,[2],inactive
CCOc1cc(C(C)(C)C)ccc1C1COC(c2c(F)cccc2F)=N1 (stereo unspecified),AC50,[1],1.21 µM (active)
same,outcome,[2],inactive
O=C(Nc1ccccc1-c1ccc(Cl)cc1)c1cccnc1Cl,outcome,[1],inactive
same,outcome,[2],inactive
CC(C)N1C(=O)N(c2ccccc2)CSC1=NC(C)(C)C,AC50,[1],27.8 µM (active)
same,AC50,[2],40.8 µM (active)
CCOP(=O)(OCC)Oc1nc(Cl)c(Cl)cc1Cl,outcome,[1],inactive
same,outcome,[2],inactive
CCNP(=S)(OC)O/C(C)=C/C(=O)OC(C)C (stereo unspecified),outcome,[1],inactive
same,outcome,[2],inactive
Nc1c(Cl)c(Cl)nc(C(=O)O)c1Cl,outcome,[1],inactive
same,outcome,[2],inactive
CCCCC(O)(Cn1cncn1)c1ccc(Cl)cc1Cl (stereo unspecified),outcome,[1],inactive
same,outcome,[2],inactive
CCCCOCN(C(=O)CCl)c1c(CC)cccc1CC,outcome,[1],inactive
same,outcome,[2],inactive
C=CCOC(=O)C(C)(C)OC(=O)c1cc(-n2c(=O)cc(C(F)(F)F)n(C)c2=O)ccc1Cl,outcome,[1],inactive
same,outcome,[2],inactive
CC(C)Oc1cccc(NC(=O)c2ccccc2C(F)(F)F)c1,outcome,[1],inactive
same,outcome,[2],inactive
CCN(CC)C(=O)C(C)Oc1cccc2ccccc12 (stereo unspecified),outcome,[3],inactive
same,outcome,[4],inactive
same,outcome,[5],inactive
same,outcome,[6],inactive
same,outcome,[1],inactive
same,outcome,[2],inactive
CC1(C)CON(Cc2ccccc2Cl)C1=O,outcome,[1],inactive
same,outcome,[2],inactive
CCOP(=S)(OCC)Oc1nc(Cl)n(C(C)C)n1,outcome,[1],inactive
same,outcome,[2],inactive
Cc1c(COC(=O)[C@@H]2[C@H](/C=C(\Cl)C(F)(F)F)C2(C)C)cccc1-c1ccccc1,outcome,[4],inactive
same,outcome,[5],inactive
COP(=S)(OC)Oc1ccc([N+](=O)[O-])c(C)c1,outcome,[3],inactive
same,outcome,[4],inactive
same,outcome,[5],inactive
same,outcome,[6],inactive
same,outcome,[1],inactive
same,outcome,[2],inactive
CCN(CC)c1nc(C)cc(OP(=S)(OC)OC)n1,outcome,[1],inactive
same,outcome,[2],inactive
C=C(C)CN(CC)c1c([N+](=O)[O-])cc(C(F)(F)F)cc1[N+](=O)[O-],outcome,[3],inactive
same,outcome,[4],inactive
same,outcome,[5],inactive
same,outcome,[6],inactive
same,AC50,[1],5.45 µM (active)
same,AC50,[2],9.92 µM (active)
CCOc1nc(F)cc2nc(S(=O)(=O)Nc3c(Cl)cccc3Cl)nn12,outcome,[1],inactive
same,outcome,[2],inactive
Clc1cccc(C(Cl)(Cl)Cl)n1,outcome,[1],inactive
same,outcome,[2],inactive
CSC(=O)c1c(C(F)F)nc(C(F)(F)F)c(C(=O)SC)c1CC(C)C,outcome,[6],inactive
same,outcome,[1],inactive
same,outcome,[2],inactive
CC(C)=CC1C(C(=O)OCc2coc(Cc3ccccc3)c2)C1(C)C (stereo unspecified),outcome,[1],inactive
same,outcome,[2],inactive
N#Cc1c[nH]cc1-c1cccc2c1OC(F)(F)O2,outcome,[3],inactive
same,AC50,[4],100 µM (active)
same,outcome,[4],inactive
same,AC50,[5],100 µM (active) and 60.7 µM (active)
same,outcome,[6],inactive
same,outcome,[1],inactive
same,outcome,[2],inactive
CCOC(=O)C(C)OC(=O)c1cc(Oc2ccc(C(F)(F)F)cc2Cl)ccc1[N+](=O)[O-] (stereo unspecified),outcome,[1],inactive
same,outcome,[2],inactive
CO/N=C(/C1=NOCCO1)c1ccccc1Oc1ncnc(Oc2ccccc2Cl)c1F,AC50,[1],9.92 µM (active)
same,AC50,[2],10.9 µM (active)
